Of roughly 8,800 targets only a part is listed; those with a hit were picked by preference. About 0.5% of all pairs of compound and target were hits. Unmarked numbers belong to inactive results.
compound: C1=CC=C(C=C1)[C@H](COC2=CC3=C(C=C2)NC(=O)N3)NC(=O)C4=CC=CN(C4=O)CC5=CC(=C(C=C5)F)F; experiment: log2 fold change, soluble protein after heating vs DMSO (PISA); higher = thermal stabilisation; K562 lysate, 10 uM; active = over 0.2 and 3.5 SD of the protein, either way, in both replicates (recomputed)
Procedure, shortened: (§1)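 A 30 min treatment with 10 μM compound was applied to crude K562 extract at 1 mg/mL protein in PBS pH 7.4 with 1 mM MgCl2. Heating for 3 min spanned 48°C-58°C, after which aliquots were pooled, adjusted to 0.5% NP-40 at 4°C and spun at 21,000xg for 90 min. TMTpro 16plex LC-MS/MS of the supernatant, with channel sums equalised, gave values recorded as log-two fold change in thermal stability against solvent controls, from duplicates.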

UniProt Q12983, sequence (Q12983 whole entry, looked up): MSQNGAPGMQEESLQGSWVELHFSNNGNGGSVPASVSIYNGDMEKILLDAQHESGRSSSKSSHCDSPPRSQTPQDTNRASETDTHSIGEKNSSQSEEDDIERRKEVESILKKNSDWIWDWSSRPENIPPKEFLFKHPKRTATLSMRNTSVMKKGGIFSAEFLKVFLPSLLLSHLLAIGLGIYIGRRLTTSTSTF
UniProt Q9Y297, sequence (Q9Y297 whole entry, looked up): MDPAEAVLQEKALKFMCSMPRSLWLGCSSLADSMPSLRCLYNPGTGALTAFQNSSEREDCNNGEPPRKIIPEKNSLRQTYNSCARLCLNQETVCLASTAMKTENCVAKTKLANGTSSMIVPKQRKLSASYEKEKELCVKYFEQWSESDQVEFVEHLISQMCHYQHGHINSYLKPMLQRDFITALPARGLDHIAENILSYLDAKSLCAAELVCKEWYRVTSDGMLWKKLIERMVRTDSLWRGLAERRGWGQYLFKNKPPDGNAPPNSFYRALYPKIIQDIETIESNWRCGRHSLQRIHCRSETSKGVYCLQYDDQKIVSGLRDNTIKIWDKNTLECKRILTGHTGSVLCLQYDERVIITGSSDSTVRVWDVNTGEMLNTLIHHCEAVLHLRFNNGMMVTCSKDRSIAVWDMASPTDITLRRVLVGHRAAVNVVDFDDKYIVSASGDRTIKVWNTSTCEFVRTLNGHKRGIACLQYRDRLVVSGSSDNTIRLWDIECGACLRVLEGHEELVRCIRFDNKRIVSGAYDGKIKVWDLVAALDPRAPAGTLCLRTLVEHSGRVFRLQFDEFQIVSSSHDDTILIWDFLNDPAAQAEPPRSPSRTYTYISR
UniProt P0DMB2, sequence (P0DMB2 whole entry, looked up): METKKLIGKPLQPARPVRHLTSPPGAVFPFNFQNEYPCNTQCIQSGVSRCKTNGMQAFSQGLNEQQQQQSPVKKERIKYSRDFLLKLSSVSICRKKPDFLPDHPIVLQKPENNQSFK
UniProt Q9BRD0, sequence (Q9BRD0 whole entry, looked up): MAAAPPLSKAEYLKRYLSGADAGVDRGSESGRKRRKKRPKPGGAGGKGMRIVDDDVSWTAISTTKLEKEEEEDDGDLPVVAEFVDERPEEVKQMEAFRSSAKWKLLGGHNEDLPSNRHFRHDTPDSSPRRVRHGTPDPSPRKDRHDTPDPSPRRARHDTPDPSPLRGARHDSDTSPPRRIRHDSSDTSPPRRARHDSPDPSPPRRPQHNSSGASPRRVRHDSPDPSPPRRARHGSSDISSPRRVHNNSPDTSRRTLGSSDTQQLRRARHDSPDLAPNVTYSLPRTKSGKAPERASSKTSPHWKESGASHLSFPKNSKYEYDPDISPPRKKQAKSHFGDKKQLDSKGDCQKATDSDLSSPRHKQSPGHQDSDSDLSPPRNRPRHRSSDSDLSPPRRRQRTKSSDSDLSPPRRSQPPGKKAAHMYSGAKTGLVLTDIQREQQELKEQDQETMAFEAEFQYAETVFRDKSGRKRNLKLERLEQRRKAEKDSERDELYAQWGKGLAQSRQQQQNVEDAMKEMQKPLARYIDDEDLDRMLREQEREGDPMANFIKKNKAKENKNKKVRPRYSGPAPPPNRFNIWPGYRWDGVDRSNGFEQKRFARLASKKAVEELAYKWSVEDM
UniProt Q96LT7, sequence (Q96LT7 whole entry, looked up): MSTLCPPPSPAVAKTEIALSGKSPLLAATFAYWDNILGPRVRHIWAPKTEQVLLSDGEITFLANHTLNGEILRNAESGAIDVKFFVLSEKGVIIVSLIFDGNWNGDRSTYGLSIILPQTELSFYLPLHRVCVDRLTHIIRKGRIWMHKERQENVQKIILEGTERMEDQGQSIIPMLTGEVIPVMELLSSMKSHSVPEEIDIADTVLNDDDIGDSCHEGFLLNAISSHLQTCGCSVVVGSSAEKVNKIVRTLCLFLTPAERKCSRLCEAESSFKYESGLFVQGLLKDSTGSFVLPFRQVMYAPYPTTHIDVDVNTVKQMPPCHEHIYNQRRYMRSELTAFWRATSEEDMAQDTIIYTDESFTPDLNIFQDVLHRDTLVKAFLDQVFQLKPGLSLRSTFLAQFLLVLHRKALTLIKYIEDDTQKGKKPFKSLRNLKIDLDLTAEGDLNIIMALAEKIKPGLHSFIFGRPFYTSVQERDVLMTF
UniProt Q7Z4R8, sequence (Q7Z4R8 whole entry, looked up): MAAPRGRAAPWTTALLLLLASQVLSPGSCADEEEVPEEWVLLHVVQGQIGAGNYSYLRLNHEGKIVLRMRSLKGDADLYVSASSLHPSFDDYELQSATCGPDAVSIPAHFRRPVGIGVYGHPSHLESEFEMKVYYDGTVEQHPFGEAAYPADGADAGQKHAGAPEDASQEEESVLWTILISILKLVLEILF
UniProt Q9UQ88, sequence (Q9UQ88 whole entry, looked up): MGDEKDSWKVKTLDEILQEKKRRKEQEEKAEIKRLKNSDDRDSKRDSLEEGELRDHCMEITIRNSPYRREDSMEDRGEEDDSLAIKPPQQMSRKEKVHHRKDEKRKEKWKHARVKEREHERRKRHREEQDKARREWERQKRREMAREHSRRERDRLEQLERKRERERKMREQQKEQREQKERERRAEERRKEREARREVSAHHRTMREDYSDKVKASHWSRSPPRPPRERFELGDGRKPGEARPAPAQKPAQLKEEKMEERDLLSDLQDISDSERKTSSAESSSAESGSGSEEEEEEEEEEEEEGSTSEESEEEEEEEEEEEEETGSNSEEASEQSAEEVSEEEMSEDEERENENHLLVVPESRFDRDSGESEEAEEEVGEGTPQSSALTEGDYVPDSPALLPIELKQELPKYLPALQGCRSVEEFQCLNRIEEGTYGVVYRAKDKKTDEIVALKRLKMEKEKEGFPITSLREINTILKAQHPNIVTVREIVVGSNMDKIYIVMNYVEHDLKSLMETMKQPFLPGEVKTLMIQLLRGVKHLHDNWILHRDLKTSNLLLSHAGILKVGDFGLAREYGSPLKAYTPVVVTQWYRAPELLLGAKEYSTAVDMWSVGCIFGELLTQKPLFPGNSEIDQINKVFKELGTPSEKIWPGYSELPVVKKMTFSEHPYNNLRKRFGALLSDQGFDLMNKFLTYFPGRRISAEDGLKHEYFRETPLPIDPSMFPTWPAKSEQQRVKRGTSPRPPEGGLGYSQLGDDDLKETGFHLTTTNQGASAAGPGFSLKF
UniProt Q8IYX8, sequence (Q8IYX8 whole entry, looked up): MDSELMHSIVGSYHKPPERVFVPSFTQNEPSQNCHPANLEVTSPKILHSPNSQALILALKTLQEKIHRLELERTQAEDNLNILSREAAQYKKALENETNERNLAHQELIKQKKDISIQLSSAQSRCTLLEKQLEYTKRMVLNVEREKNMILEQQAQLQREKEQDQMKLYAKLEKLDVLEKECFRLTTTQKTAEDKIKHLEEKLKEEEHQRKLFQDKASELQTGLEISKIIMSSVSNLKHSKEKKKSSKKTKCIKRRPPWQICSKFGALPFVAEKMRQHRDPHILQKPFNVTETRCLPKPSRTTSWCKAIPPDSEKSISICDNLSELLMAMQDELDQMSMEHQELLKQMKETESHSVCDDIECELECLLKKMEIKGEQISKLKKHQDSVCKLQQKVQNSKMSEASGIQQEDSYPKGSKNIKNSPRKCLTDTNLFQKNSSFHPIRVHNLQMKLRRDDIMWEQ
UniProt Q6P4H8, sequence (Q6P4H8 whole entry, looked up): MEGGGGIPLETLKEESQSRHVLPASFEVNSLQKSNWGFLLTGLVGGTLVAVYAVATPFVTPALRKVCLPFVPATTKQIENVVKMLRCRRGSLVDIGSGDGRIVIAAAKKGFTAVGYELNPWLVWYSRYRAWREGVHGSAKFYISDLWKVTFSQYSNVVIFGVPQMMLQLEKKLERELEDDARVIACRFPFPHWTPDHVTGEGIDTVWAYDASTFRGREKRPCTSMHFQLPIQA
UniProt Q96L58, sequence (Q96L58 whole entry, looked up): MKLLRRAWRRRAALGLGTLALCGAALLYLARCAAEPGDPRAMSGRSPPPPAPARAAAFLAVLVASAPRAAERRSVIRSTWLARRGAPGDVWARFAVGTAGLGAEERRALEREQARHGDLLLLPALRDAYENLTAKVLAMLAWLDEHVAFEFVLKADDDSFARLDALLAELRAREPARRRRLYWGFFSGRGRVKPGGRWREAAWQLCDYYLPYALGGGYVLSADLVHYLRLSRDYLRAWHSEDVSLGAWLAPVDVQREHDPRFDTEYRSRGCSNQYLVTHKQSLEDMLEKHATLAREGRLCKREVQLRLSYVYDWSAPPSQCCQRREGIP
UniProt P30281, sequence (P30281 whole entry, looked up): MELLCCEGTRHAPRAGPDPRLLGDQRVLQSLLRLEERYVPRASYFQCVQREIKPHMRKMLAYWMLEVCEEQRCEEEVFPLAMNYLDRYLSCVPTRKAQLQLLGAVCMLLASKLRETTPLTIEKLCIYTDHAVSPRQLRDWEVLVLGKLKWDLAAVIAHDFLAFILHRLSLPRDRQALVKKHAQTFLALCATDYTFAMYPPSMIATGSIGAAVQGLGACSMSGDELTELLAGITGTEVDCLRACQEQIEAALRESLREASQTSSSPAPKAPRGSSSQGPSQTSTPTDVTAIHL
UniProt P55210, sequence (P55210 whole entry, looked up): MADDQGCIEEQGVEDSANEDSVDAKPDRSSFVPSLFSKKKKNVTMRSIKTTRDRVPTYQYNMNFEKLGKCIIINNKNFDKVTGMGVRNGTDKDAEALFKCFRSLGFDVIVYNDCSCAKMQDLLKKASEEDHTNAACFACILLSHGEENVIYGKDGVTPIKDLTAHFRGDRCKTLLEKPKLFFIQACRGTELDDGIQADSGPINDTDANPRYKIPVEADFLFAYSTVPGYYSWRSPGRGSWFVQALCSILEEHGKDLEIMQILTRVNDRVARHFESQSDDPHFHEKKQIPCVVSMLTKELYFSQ
UniProt Q7Z7K6, sequence (Q7Z7K6 whole entry, looked up): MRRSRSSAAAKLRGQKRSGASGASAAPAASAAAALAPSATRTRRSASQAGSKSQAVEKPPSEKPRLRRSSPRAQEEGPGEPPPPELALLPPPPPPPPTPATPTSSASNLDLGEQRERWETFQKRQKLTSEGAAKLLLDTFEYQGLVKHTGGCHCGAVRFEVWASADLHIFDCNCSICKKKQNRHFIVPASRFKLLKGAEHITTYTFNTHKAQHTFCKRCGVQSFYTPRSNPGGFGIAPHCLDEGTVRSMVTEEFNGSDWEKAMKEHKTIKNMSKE

Target | log2 fold change
CEP57L1 (UniProt Q8IYX8) | -0.078
CDK11A (UniProt Q9UQ88) | -0.046
B3GALT6 (UniProt Q96L58) | 0.055
CASC1 (UniProt Q6TDU7) | -0.256
BICRA (UniProt Q9NZM4) | -0.077
C15orf39 (UniProt Q6ZRI6) | -0.095
BNIP3 (UniProt Q12983) | 0.034
CENPV (UniProt Q7Z7K6) | 0.059
C3AR1 (UniProt Q16581) | 0.121
CARHSP1 (UniProt H3BNU9) | -0.034
ATE1 (UniProt O95260) | 0
BTRC (UniProt Q9Y297) | 0.024
C9orf72 (UniProt Q96LT7) | -0.012
BUD13 (UniProt Q9BRD0) | -0.037
ATG4D (UniProt Q86TL0) | -0.011
ATF7IP2 (UniProt Q5U623) | 0.162
ATPSCKMT (UniProt Q6P4H8) | 0.111
CASP7 isoform 3 (UniProt P55210) | 0.035
CCND3 (UniProt P30281) | 0.043
C6orf120 (UniProt Q7Z4R8) | -0.101
C8orf88 (UniProt P0DMB2) | 0.033
CEP295 isoform 3 (UniProt Q9C0D2) | -0.154

compound: CC1=C(SC2=C1C(=N[C@H](C3=NN=C(N32)C)CC(=O)N)C4=CC=C(C=C4)Cl)C; experiment: as above
Procedure, shortened: as §1

Target | log2 fold change
CEP57L1 (UniProt Q8IYX8) | 0.115
CDK11A (UniProt Q9UQ88) | 0.025
B3GALT6 (UniProt Q96L58) | 0.041
CASC1 (UniProt Q6TDU7) | 0.037
BICRA (UniProt Q9NZM4) | 0.208
C15orf39 (UniProt Q6ZRI6) | 0.049
BNIP3 (UniProt Q12983) | -0.053
CENPV (UniProt Q7Z7K6) | -0.217
C3AR1 (UniProt Q16581) | 0.024
CARHSP1 (UniProt H3BNU9) | -0.224
ATE1 (UniProt O95260) | 0.07
BTRC (UniProt Q9Y297) | -0.042
C9orf72 (UniProt Q96LT7) | 0.049
BUD13 (UniProt Q9BRD0) | 0.068
ATG4D (UniProt Q86TL0) | 0.057
ATF7IP2 (UniProt Q5U623) | 0.01
ATPSCKMT (UniProt Q6P4H8) | -0.006
CASP7 isoform 3 (UniProt P55210) | -0.02
CCND3 (UniProt P30281) | 0.051
C6orf120 (UniProt Q7Z4R8) | -0.015
C8orf88 (UniProt P0DMB2) | 0.051
CEP295 isoform 3 (UniProt Q9C0D2) | 0.045

compound: CC1=C2C(=CC=C1)N=C(N(C2=O)C3=CC=CC=C3C)CN4C=NC5=C(N=CN=C54)N; experiment: as above
Procedure, shortened: as §1

Target | log2 fold change
CEBPZOS (UniProt A8MTT3) | -0.03
BCORL1 isoform 3 (UniProt Q5H9F3) | 0.029
C1orf131 isoform 5 (UniProt Q8NDD1) | 0.096
CACUL1 (UniProt Q86Y37) | -0.046
CENPV (UniProt Q7Z7K6) | -0.201
CD80 (UniProt P33681) | 0.032
BTRC (UniProt Q9Y297) | -0.003
ATF7IP2 (UniProt Q5U623) | 0.101
CHD9 (UniProt Q3L8U1) | -0.074
CANX (UniProt D6RHJ3) | 0.072
BBS7 (UniProt Q8IWZ6) | 0.035
BAHCC1 (UniProt Q9P281) | 0.011
CAPNS1 (UniProt K7ES78) | -0.094
CDKL5 (UniProt O76039) | 0.043
BRAF, A0A2R8Y8E0 | -0.13
CAD (UniProt H7BZB3) | -0.011

compound: Cc1sc2c(c1C)C(c1ccc(Cl)cc1)=N[C@@H](CC(=O)OC(C)(C)C)c1nnc(C)n1-2; experiment: as above
Procedure, shortened: as §1

Target | log2 fold change
CEP57L1 (UniProt Q8IYX8) | 0.143
CDC25A (UniProt P30304) | -0.064
CDK11A (UniProt Q9UQ88) | 0.091
B3GALT6 (UniProt Q96L58) | 0.269
CEBPZOS (UniProt A8MTT3) | -0.006
BCORL1 isoform 3 (UniProt Q5H9F3) | 0
C1orf131 isoform 5 (UniProt Q8NDD1) | -0.009
BICRA (UniProt Q9NZM4) | -0.122
C15orf39 (UniProt Q6ZRI6) | 0.032
BNIP3 (UniProt Q12983) | -0.023
CACUL1 (UniProt Q86Y37) | 0.088
CD80 (UniProt P33681) | 0.018
ATXN2 (UniProt F8WB06) | -0.014
C9orf72 (UniProt Q96LT7) | -0.028
BUD13 (UniProt Q9BRD0) | -0.162
ATG4D (UniProt Q86TL0) | 0.041
ATPSCKMT (UniProt Q6P4H8) | 0.023
CHD4, A0A2R8Y521 | -0.136
CASP7 isoform 3 (UniProt P55210) | -0.105
CHD9 (UniProt Q3L8U1) | 0.236
CCND3 (UniProt P30281) | 0.036
C6orf120 (UniProt Q7Z4R8) | -0.131
BBS7 (UniProt Q8IWZ6) | -0.358
C8orf88 (UniProt P0DMB2) | 0.051
BAHCC1 (UniProt Q9P281) | -0.187
CAPNS1 (UniProt K7ES78) | -0.216
CDKL5 (UniProt O76039) | -0.139

Reference: the supplement of paper PMC10849652
